“And” between values parts separate entries of the source, which are not always exact repeats. Equal values may be shown once. Records with an inconclusive call do not appear. Unmarked numbers belong to inactive results. Calls come from the whole dose curve; as a rule, active = well fitted inhibition curve with a large enough effect in the signal ratio, with a control signal flat (not every such curve was filed as active); inconclusive = small, poorly fitted or top-dose-only effect, or effect the other way, or a change in a side signal; inactive = flat fitted curve, though single readings scatter; the % refers to the signal ratio.
biological target: Thyroid hormone receptor beta (Homo sapiens) (UniProt P10828); experiment: qHTS assay for small molecule antagonists of thyroid hormone receptor beta signaling (AID 588547); settings: TR-UAS-bla HEK293, beta-lactamase ratio, antagonist mode, 18 h;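 note: cells stimulated with 0.4 nM T3 agonist during compound exposure; series mostly up to about 77 µM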
Sequence (P10828 whole entry, looked up): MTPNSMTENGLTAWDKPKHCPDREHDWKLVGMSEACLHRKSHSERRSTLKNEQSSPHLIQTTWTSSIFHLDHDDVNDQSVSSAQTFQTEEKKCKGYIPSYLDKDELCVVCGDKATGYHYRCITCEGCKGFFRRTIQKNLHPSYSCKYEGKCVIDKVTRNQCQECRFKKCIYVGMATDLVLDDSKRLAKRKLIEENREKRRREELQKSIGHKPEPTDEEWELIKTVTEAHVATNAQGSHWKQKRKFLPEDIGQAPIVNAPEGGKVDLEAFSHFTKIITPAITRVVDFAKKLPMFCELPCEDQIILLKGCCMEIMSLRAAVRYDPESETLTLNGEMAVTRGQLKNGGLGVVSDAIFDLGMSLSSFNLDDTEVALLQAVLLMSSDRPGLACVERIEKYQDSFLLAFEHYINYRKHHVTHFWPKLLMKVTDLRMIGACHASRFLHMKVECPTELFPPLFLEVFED
Description: NIH Chemical Genomics Center [NCGC] U.S. Environmental Protection Agency [EPA] National Institutes of Environmental Health Sciences [NIEHS] National Toxicology Program [NTP] NCGC Assay Overview Thyroid hormone receptor (TR) belongs to nuclear hormone receptor superfamily. There are two subtypes for TR: TR-alpha and TR-beta. TR-beta plays a major role in regulating plasma cholesterol levels and it mediates the biological activities of thyroid hormone. Screening environmental chemicals on TR-beta signaling will provide important information for the mechanism of compound action.
NCGC Assay Protocol Summary Using a beta-lactamase reporter-gene under control of the TR response element, a cell-based assay [GeneBLAzer TR-UAS-bla-GripTite assay developed by Invitrogen] was used to measure TR-beta signaling in antagonist mode. TR-UAS-bla-GripTite HEK 293 cells were used with assay medium containing 2% charcoal/dextran FBS, 0.1 mM NEAA and 1 mM sodium pyruvate. The assay was performed in clear bottom black Greiner 1536-well plates. Library compounds were measured for their ability to inhibit the reporter gene activity. Compounds were screened in a titration series in 1536-well format. The fluorescence intensity (405 nm excitation, 460/530 nm emission) was measured using an EnVision plate reader. […] Concentration-response titration points for each compound were fitted to the Hill equation yielding concentrations of half-maximal inhibition (IC50) and maximal response (efficacy) values. qHTS protocol for TR-beta beta-lactamase assay in antagonist mode [Step] [Parameter] [Value] [Description] 1. Reagent; 5 uL; 2500 cells/well 2. Incubation; 37 C for 4 hrs 3. Compounds; 23 nL; 0.59 nM to 92 uM 4. Controls (DMSO); 23 nL 5. Agonist (Stimulator); 1uL; T3 at 0.4nM (final) concentrations 6. Incubation; 37 C for 18 hrs 7. Detection reagent; 1 uL of CCF4-dye 8. Incubation; RT for 2 hrs 9. Detection; Fluorescence; Envision plate reader
% is set by controls: 0 for no effect and ±100 for the full control effect.

Row | Structure (SMILES) | activity change % (negative = inhibition)
1 | CC(C)=O | -5.42%
2 | CC1=CCC(C(C)(C)O)CC1 (stereo unspecified) | -18.4%
3 | CC(O)CO (stereo unspecified) | 11.6% and -10.9%
4 | CCCCC/C=C\C/C=C\CCCCCCCC(=O)O | 8.73% and 0.41%
5 | CCCCCCCC(=O)O | 8.96% and 0.409%
6 | CCOc1ccc2c(c1)C(C)=CC(C)(C)N2 | 8.54%
7 | CCCCCCCC/C=C\CCCCCCCC(=O)O | -12.5%
8 | O=C(O)CCC(=O)C(=O)O | 1.53%
9 | CC1=C(/C=C/C(C)=C/C=C/C(C)=C/CO)C(C)(C)CCC1 | 7.96% and 4.62%
10 | CC1(C)C(C=C(Cl)Cl)C1C(=O)OCc1cccc(Oc2ccccc2)c1 (stereo unspecified) | 3.43% [middle of 4 runs]
11 | IC(I)I | 1.7% and 9.81%
12 | Nc1ccn([C@H]2CS[C@@H](CO)O2)c(=O)n1 | 10.8%
13 | CCCCC(CC)COC(=O)CC(C(=O)OCC(CC)CCCC)S(=O)(=O)O (stereo unspecified) | -5.51%
14 | O=S(=O)(O)O | 16% and -10.1%
15 | O=CCCCC=O | 0.64%
16 | CCOC(C)=O | -2.37%

From PubChem BioAssay (NCATS)
